# About 83,000 compounds went through this panel and 20% of them were active in at least one assay; those are over-represented in the sample as a whole.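 Cell lines were cultured in 96-well plates, exposed to a single compound concentration, and assessed for percent growth 48 hours later.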 Values without a mark were called inactive. The source made the active and inactive calls. Rule for the calls: active = growth percent below 10; inactive = the rest.
# Columns and labels:
# Test in all cases: NCI-60 one-dose screen, 48 h (100 = growth as untreated, 0 = no growth, -100 = all killed)
# HCT-15 colon = settings: 10 µM unless noted
# HT29 colon = settings: 10 µM unless noted
# SNB-75 CNS = settings: 10 µM unless noted
# SNB-19 CNS = settings: 10 µM unless noted
# U251 CNS = settings: 10 µM unless noted
# PC-3 prostate = settings: 10 µM unless noted
# SK-MEL-5 melanoma = settings: 10 µM unless noted
# UACC-62 melanoma = settings: 10 µM unless noted
# LOX IMVI melanoma = settings: 10 µM
# SK-MEL-28 melanoma = settings: 10 µM unless noted
# SK-MEL-2 melanoma = settings: 10 µM unless noted
# SN12C renal = settings: 10 µM unless noted
# UO-31 renal = settings: 10 µM unless noted
# TK-10 renal = settings: 10 µM unless noted
# ACHN renal = settings: 10 µM unless noted
# CAKI-1 renal = settings: 10 µM unless noted
# A498 renal = settings: 10 µM unless noted
# MOLT-4 leukemia = settings: 10 µM unless noted
# CCRF-CEM leukemia = settings: 10 µM unless noted
# EKVX NSCLC = settings: 10 µM unless noted
Structure (SMILES),growth (HCT-15 colon),growth (HT29 colon),growth (SNB-75 CNS),growth (SNB-19 CNS) [%],growth (U251 CNS) [%],growth (PC-3 prostate),growth (SK-MEL-5 melanoma),growth (UACC-62 melanoma),growth (LOX IMVI melanoma),growth (SK-MEL-28 melanoma),growth (SK-MEL-2 melanoma),growth (SN12C renal) [%],growth (UO-31 renal),growth (TK-10 renal),growth (ACHN renal) [%],growth (CAKI-1 renal) [%],growth (A498 renal),growth (MOLT-4 leukemia),growth (CCRF-CEM leukemia),growth (EKVX NSCLC)
CC(C)=CCC[C@@H](C)[C@H]1CC[C@@]2(C)C3=C(CC[C@]12C)[C@@]1(C)CC[C@H](O)C(C)(C)[C@@H]1CC3,97.9%,90.1%,92.7%,105,99.2,101%,104%,101%,103%,104%,118%,102,111%,112%,101,99.1,114%,99%,,
CC(CC(CCC(=O)O)(c1ccccc1)c1ccccc1)N(C)C (stereo not given),95.6%,105%,99.6%,110,92.3,103%,95.5%,103%,98.8%,104%,104%,99.2,91.4%,98.2%,106,95,95%,107%,98.9%,
OC(CBr)CCBr (stereo not given),97.8%,105%,73.9%,97,93.3,87.5%,101%,95.1%,96.1%,107%,124%,96.8,103%,131%,100,92.4,97.5%,104%,88.2%,
C=CCc1cc(OC)c(O)c(OC)c1,98.7%,99.7%,90.9%,109,97.2,95.4%,99.8%,103%,101%,108%,102%,102,92.5%,113%,102,97.6,,102%,109%,
Cc1cc(C)cc(OCC(=O)O)c1,94.4%,119%,94.8%,97.1,103,104%,110%,98.5%,98.7%,107%,91.4%,99.1,86.9%,97.8%,98.6,,105%,124%,132%,
CCCCNc1ccc(-c2ccc(NCCCC)cc2)cc1,50.6%,101%,83%,77.3,64.2,71.7%,-40.7% (active),42.8%,25.9%,71.5%,101%,81.4,58.8%,92%,71.1,64.8,59.7%,68.8%,51.9%,
COC(CCCl)c1ccc(Cl)cc1 (stereo not given),98.3%,93.6%,84.4%,110,93.3,108%,101%,107%,101%,106%,83.5%,106,84.5%,86.3%,88.9,101,109%,95%,,
Cc1cccc2ccccc12,92.9%,95.8%,86.8%,103,102,95.5%,100%,103%,99.4%,98.2%,106%,100,86.8%,103%,99.7,91.6,,,102%,
COc1ccc(NNS(=O)(=O)O)cc1,101%,99.9%,83.2%,98.1,98,86.1%,102%,96.7%,99.7%,107%,103%,89.9,90.4%,103%,97.4,98.5,,105%,99.2%,
CCNc1ccc2ccccc2c1N=Nc1ccc(N=Nc2ccccc2)cc1,104%,112%,100%,112,109,87.1%,87.5%,72.6%,93.1%,120%,64.6%,96,71.1%,128%,95.2,107,,82.2%,95.8%,
CCOC(=O)C(CCC#N)(CCC#N)C(=O)OCC,98.7%,111%,80.9%,100,102,97.6%,102%,103%,111%,107%,112%,105,95.2%,102%,109,102,,97.3%,94.7%,
CC(=O)OC(C)c1cccc(C#N)c1 (stereo not given),105%,104%,89.7%,105,99,96.4%,99.1%,104%,101%,114%,110%,99.1,85.1%,110%,113,101,,102%,97.7%,
CCCCCCCCCCCCCCCCCC(=O)NCCNC(=O)CCCCCCCCCCCCCCCCC,95.1%,49.1%,82.8%,108,94.5,65%,102%,104%,61.4%,105%,90.2%,97.2,49%,106%,86.2,83.3,101%,67.2%,61.9%,
COc1ccc2c(Cl)cc(NC(=O)Nc3c(C)cccc3C)nc2c1,95.7%,88%,-24.7% (active),79.3,76.1,72.4%,63.6%,87.7%,60.7%,97%,106%,82.6,14.4%,35%,41.9,11.1,,81.6%,86.5%,
COC(=O)c1cccc([N+](=O)[O-])c1,105%,101%,120%,98.6,97.4,97.4%,98.9%,98.7%,100%,102%,94.1%,95.2,98.2%,101%,109,108,92.9%,105%,104%,
CCC(=O)Oc1c(C)cc(O)c2ccccc12,91.1%,106%,86.4%,108,87.7,59%,82%,67.3%,75%,119%,90.4%,93.3,51.8%,132%,77.5,95.1,101%,64%,,
O=S(=O)(OCCOS(=O)(=O)c1ccccc1)c1ccccc1,91.9%,92.2%,93.6%,104,92.6,94.4%,93.6%,95.4%,91.7%,112%,103%,97.1,83.2%,102%,105,89.8,,93%,92.9%,
NC(=O)OCCO,108%,99%,110%,108,97.4,98.5%,95.4%,100%,94.6%,113%,100%,105,87.7%,98.8%,113,99.6,,97.7%,99.5%,
CCN(C(C)=O)c1ccc([N+](=O)[O-])cc1,109%,104%,108%,101,90.8,97.5%,96.2%,97.5%,98.6%,106%,107%,105,89.7%,93%,113,102,82.5%,95.6%,98.9%,

Structure (SMILES),growth (HCT-15 colon),growth (HT29 colon),growth (SNB-75 CNS),growth (SNB-19 CNS) [%],growth (U251 CNS) [%],growth (PC-3 prostate),growth (SK-MEL-5 melanoma),growth (UACC-62 melanoma),growth (LOX IMVI melanoma),growth (SK-MEL-28 melanoma),growth (SK-MEL-2 melanoma),growth (SN12C renal) [%],growth (UO-31 renal),growth (TK-10 renal),growth (ACHN renal) [%],growth (CAKI-1 renal) [%],growth (A498 renal),growth (MOLT-4 leukemia),growth (CCRF-CEM leukemia),growth (EKVX NSCLC)
CC(CO)(CO)C(=O)O,100%,102%,97.4%,105,102,94.9%,97.3%,103%,97.9%,110%,108%,105,98.6%,103%,103,99,,108%,93.5%,
O=C(OC1CCCC1)c1ccccc1Cl,111%,105%,90.3%,105,101,95.7%,108%,99.2%,97%,107%,,108,93.2%,100%,104,101,86.6%,,107%,111%
ON1CCCC1,101%,95.3%,83.2%,103,100,101%,109%,105%,94.8%,106%,106%,102,,94%,109,92.9,97.5%,81%,,
O=C(O)Cc1ccc(Cl)cc1,112%,107%,102%,108,104,85.7%,114%,110%,103%,132%,,122,99.4%,107%,103,,95.9%,8.9% (active),132%,79.2%
S=c1nc2[nH]c3ccccc3c2n[nH]1,97.3%,98.6%,103%,83.3,105,82.3%,90.1%,87.1%,89.6%,91.7%,5.51% (active),92.2,,122%,97.2,88.9,95.7%,104%,91.3%,
CCOc1ccccc1NC(=O)CCl,85.9%,89.3%,88.3%,101,29,83.5%,71.2%,83.7%,85.3%,87%,,94.5,116%,94.5%,108,95.6,113%,70.2%,63.5%,111%
CC(C)c1ccc(C(=O)OCCCl)cc1,94%,109%,94%,91.1,101,106%,100%,110%,97.1%,92%,,99.3,92.6%,94.6%,94.5,383,92.7%,100%,107%,
Cc1ccc(S(=O)(=O)CCCl)cc1,90.9%,110%,94.7%,97.1,101,90.7%,114%,99.8%,107%,115%,,99,74.2%,97.4%,98.2,117,,95.5%,101%,97.6%
O=C(CC(CC(=O)c1ccccc1)c1ccccn1)c1ccccc1,106%,95.5%,92.6%,93.3,99.3,85.1%,95.4%,87.2%,94.2%,110%,106%,92.6,68.6%,123%,97.8,,94.2%,102%,103%,
Cc1cc(NC(=O)c2ccccc2)c(Cl)cc1N,100%,102%,100%,93.9,102,108%,97.5%,89.8%,97.6%,124%,,100,86.6%,141%,98.8,,,,47.9%,107%
COc1cc(OC)c(NC(=O)C(Sc2nc(C)cc(C)c2C#N)c2ccccc2)cc1Cl (stereo not given),97.7%,107%,27.4%,94.1,87.3,102%,102%,94.6%,89.6%,105%,,98.5,102%,96.3%,85.8,94.6,111%,90.9%,99.4%,
NC(=S)c1c(N)n(C2OC(CO)C(O)C2O)c2ncnc(N)c12 (stereo not given),3.4% (active),5.09% (active),-8.18% (active),14.9,17.3,-10.1% (active),-77.5% (active),-73.7% (active),-3.22% (active),-46.8% (active),,15,-40% (active),-4.54% (active),11.3,,-55.6% (active),,-48.9% (active),-27.4% (active)
O=c1[nH]c(=O)c2cc(Cl)cc(Cl)c2[nH]1,107%,106%,68.2%,95,103,93.7%,103%,96.7%,120%,124%,,91,75.3%,97.6%,103,92,121%,95.7%,99.6%,92.7%
Nc1ncc([N+](=O)[O-])cn1,108%,81.2%,99.1%,95.6,96.2,88.7%,94.6%,98.9%,99.7%,103%,93.1%,101,,94.5%,109,,87.8%,,98.4%,
Nc1nc(Cl)cc(Cl)n1,102%,86.8%,91.4%,113,102,98.5%,98.8%,107%,92.5%,119%,96%,110,,93.6%,105,102,118%,,108%,
Clc1ccc(-c2noc(/C=C\c3ccccc3)n2)cc1,95%,102%,103%,102,91.2,102%,97.6%,100%,97.5%,106%,,105,83.5%,115%,98.3,96.1,93.7%,,92.3%,
Cc1ccc(O)c(N)c1,106%,112%,87.7%,101,103,94.7%,103%,81.5%,105%,122%,112%,107,,127%,97,215,127%,,78.7%,
CCOC(=O)c1ccc(C(C)(C)C)cc1,111%,109%,102%,112,97.5,105%,105%,106%,99.8%,109%,,107,89.8%,103%,110,101,114%,87.1%,113%,114%
